# Measurements taken from PubChem BioAssay (EPA / NIEHS).
# Results filed as inconclusive are left out. Activity calls are given as the source filed them. The calls were made as follows, unless noted: active = hit-call score of the fitted dose curve at least 0.9, where 1 is the maximum; inactive = score below 0.9.
# Tests used:
# [1] = biological target: Paired box protein Pax-6 (Homo sapiens) (UniProt P26367); assay: ATG_Pax6_CIS: Attagene CIS-FACTORIAL HepG2 Assay for human Paired Box 6 (PAX6) (AID 2282956); conditions: HepG2 CIS-FACTORIAL PAX6 reporter transcription, RNA readout; actives raise or lower the signal
# In short: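 Fluorescent RT-PCR products separated by capillary electrophoresis report PAX6-linked promoter mRNA in HepG2 cells 24 h post-dose. Curves fitted bidirectionally, DMSO as negative control.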
# [2] = ATG_PXRE_CIS: Attagene CIS-FACTORIAL HepG2 Assay for human Pregnane X Receptor Element (PXRE) (AID 2282957); conditions: HepG2 Attagene CIS-FACTORIAL PXRE reporter, mRNA; actives raise or lower the signal
# In short: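 After a 24 h chemical incubation, total RNA from transfected HepG2 cells was reverse-transcribed and reporter cDNA amplified, FAM-labeled, HpaI-digested and sized by capillary electrophoresis. DMSO served as baseline for bidirectional curve fitting.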
# [3] = ATG_PPRE_CIS: Attagene CIS-FACTORIAL HepG2 Assay for human Peroxisome Proliferator-activated Response Element (PPRE) (AID 2282958); conditions: HepG2 PPRE cis-element reporter, Attagene transcription factor profiling; actives raise or lower the signal
# In short: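 PPRE activity in HepG2: transient cis-reporter transfection, 24 h compound incubation, reporter mRNA by RT-PCR and CE fluorescence; gain/loss fitted against DMSO.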
# [4] = ATG_RORE_CIS: Attagene CIS-FACTORIAL HepG2 Assay for human RAR-related Orphan Receptor Element (RORE) (AID 2282959); conditions: HepG2 Attagene cis-factorial RORE reporter, mRNA; actives raise or lower the signal
# In short: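 A 24-hour exposure of transfected HepG2 hepatoma cells precedes RNA isolation and reporter RT-PCR. Labeled products are digested with HpaI and resolved by capillary electrophoresis, with gain or loss of signal scored relative to DMSO.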
# [5] = ATG_Sox_CIS: Attagene CIS-FACTORIAL HepG2 Assay for human SRY-box transcription factor (SOX) (AID 2282960); conditions: HepG2 Attagene cis-factorial SOX reporter, mRNA; actives raise or lower the signal
# In short: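 HepG2, cis reporter units, 24 h exposure. Reporter mRNA: RT-PCR → FAM labelling → HpaI → CE fluorescence. Bidirectional fit vs DMSO.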
# [6] = biological target: Transcription factor Sp1 (Homo sapiens) (UniProt P08047); assay: ATG_Sp1_CIS: Attagene CIS-FACTORIAL HepG2 Assay for human Specificity Protein 1 (Sp1) (AID 2282961); conditions: HepG2 Sp1 cis-reporter transcription, actives raise or lower the signal
# In short: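 Liver-derived HepG2 cells, cis-element reporter library, 24 h treatment; RNA isolated, cDNA amplified with reporter-specific primers, FAM-labeled fragments sized on capillary analyzer. DMSO baseline, bidirectional curve fit.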
# [7] = ATG_SREBP_CIS: Attagene CIS-FACTORIAL HepG2 Assay for human Sterol Regulatory Element Binding (SREBP) (AID 2282962); conditions: HepG2 Attagene cis-factorial SREBP reporter, mRNA; actives raise or lower the signal
# In short: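 Endogenous factor activity is measured in HepG2 through multiplexed reporter units under cis-element control. Following a 24 h incubation, reporter transcripts are reverse-transcribed, PCR-amplified and sized by capillary electrophoresis; activity is fitted in both directions relative to DMSO.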
# [8] = biological target: Signal transducer and activator of transcription 3 (Homo sapiens) (UniProt P40763); assay: ATG_STAT3_CIS: Attagene CIS-FACTORIAL HepG2 Assay for human Signal Transducer and Activator of Transcription 3 (STAT3) (AID 2282963); conditions: HepG2, Attagene cis-factorial STAT3 reporter transcription; actives raise or lower the signal
# In short: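 Fluorescence intensity of 6-FAM-labelled reporter fragments, separated by capillary electrophoresis after RT-PCR, gave the signal. Cells were HepG2 transfected with cis-element reporter units and treated 24 h; fitting was bidirectional relative to DMSO.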
# [9] = ATG_TA_CIS: Attagene CIS-FACTORIAL HepG2 Assay for human TA Basal Promoter (AID 2282964); conditions: HepG2 Attagene CIS-factorial TA basal promoter reporter; actives raise or lower the signal
# In short: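 Transfected HepG2, 24 h compound exposure; RNA → RT-PCR → FAM primer extension → HpaI cut → CE fluorescence. Gain/loss-of-signal fitted against DMSO negative control. Background-control readout.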
# [10] = ATG_TCF_b_cat_CIS: Attagene CIS-FACTORIAL HepG2 Assay for human T-Cell-Factor with beta-catenin (TCF/b-cat) (AID 2282965); conditions: HepG2 TCF/beta-catenin cis-reporter transcription, actives raise or lower the signal
# In short: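 HepG2, transient MRTU transfection, cis-element-driven reporters (endogenous TFs). 24 h compound exposure. Readout: reporter mRNA by RT-PCR + 6-FAM primer extension, HpaI digest, capillary electrophoresis. Gain/loss fit vs DMSO baseline.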
# [11] = ATG_TAL_CIS: Attagene CIS-FACTORIAL HepG2 Assay for human TAL Basal Promoter (AID 2282966); conditions: HepG2 Attagene cis-factorial TAL promoter reporter; actives raise or lower the signal;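 also: background control endpoint measuring basal TAL promoter reporter mRNA not a specific factor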
# In short: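 Basal-promoter background-control endpoint from a multiplexed HepG2 reporter panel. Cells were exposed 24 h, then reporter mRNA was read by RT-PCR/CE fluorescence and fitted in both directions relative to DMSO.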
# [12] = ATG_TGFb_CIS: Attagene CIS-FACTORIAL HepG2 Assay for human Transforming Growth Factor (TGF) (AID 2282967); conditions: HepG2 Attagene CIS TGFb reporter, mRNA transcription; actives raise or lower the signal
# In short: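 Readout: fluorescently labeled reporter cDNA fragments resolved by capillary electrophoresis after RT-PCR. Transfected HepG2 cells dosed for 24 h; endogenous TF activity at TGFB1-linked cis element; gain or loss fitted relative to DMSO.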
# [13] = ATG_VDRE_CIS: Attagene CIS-FACTORIAL HepG2 Assay for human Vitamin D Receptor Element (VDRE) (AID 2282968); conditions: HepG2 VDRE cis-reporter transcription, actives raise or lower the signal
# In short: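 Compounds were applied for 24 h to HepG2 cells transfected with promoter-regulated reporter units. Total RNA was reverse-transcribed, and reporter amplicons were fluorescently labelled and sized by capillary electrophoresis.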
# [14] = biological target: Nuclear receptor subfamily 1 group I member 3 (Homo sapiens) (UniProt Q14994); assay: ATG_CAR_TRANS: Attagene TRANS-FACTORIAL HepG2 Assay for human Constitutive Androstane Receptor (CAR) (AID 2282969; active = hit-call score of the fitted dose curve at least 0.9, where 1 is the maximum;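 also: activators raise reporter mRNA above DMSO so AC50 marks induction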); conditions: HepG2 Attagene TRANS-FACTORIAL CAR reporter
# In short: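 Transiently transfected HepG2, multiplex TRANS reporters (CAR-Gal4 chimera driving GAL4-UAS reporter). 24 h dosing. Readout: reporter transcript by RT-PCR + capillary electrophoresis, fluorescence intensity; positive direction vs DMSO.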
# [15] = biological target: Estrogen receptor (Homo sapiens) (UniProt P03372); assay: ATG_ERa_TRANS: Attagene TRANS-FACTORIAL HepG2 Assay for human Estrogen Receptor alpha (ERa) (AID 2282970; active = hit-call score of the fitted dose curve at least 0.9, where 1 is the maximum); conditions: HepG2 Attagene TRANS ERa GAL4 reporter, mRNA
# In short: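 Gal4-fusion ERa transactivation, measured as reporter transcript level in transiently transfected HepG2 cells. Exposure 24 h; RT-PCR plus capillary electrophoresis with fluorescence detection.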
# [16] = biological target: X-box-binding protein 1 (Homo sapiens) (UniProt P17861); assay: ATG_Xbp1_CIS: Attagene CIS-FACTORIAL HepG2 Assay for human X-box Binding Protein 1 (XBP1) (AID 2282972); conditions: HepG2 XBP1 cis-element reporter, Attagene multiplex; actives raise or lower the signal
# In short: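 Multiplexed cis-reporter readout in transfected HepG2 liver cells. Exposure lasted 24 hours. Activity in either direction was fitted against DMSO as negative control and baseline.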
# [17] = ATG_M_19_TRANS: Attagene TRANS-FACTORIAL HepG2 Assay for M19 Transcription Factor (Internal Marker) (AID 2282974; active = hit-call score of the fitted dose curve at least 0.9, where 1 is the maximum); conditions: HepG2 Attagene TRANS-FACTORIAL M19 internal marker reporter
# In short: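 Transfected HepG2 (GAL4-UAS MRTUs), 24 h compound, TriZol RNA, DNase-treated RT, reporter PCR, FAM label, HpaI digest, CE fluorescence; gain vs DMSO.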
# [18] = biological target: Estrogen-related receptor gamma (Homo sapiens) (UniProt P62508); assay: ATG_ERRg_TRANS: Attagene TRANS-FACTORIAL HepG2 Assay for human Estrogen-Related Receptor gamma (ERRg) (AID 2282977; active = hit-call score of the fitted dose curve at least 0.9, where 1 is the maximum;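 also: hits increase reporter signal over DMSO so potencies reflect activators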); conditions: HepG2 Attagene TRANS reporter, ERRg transactivation
# In short: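 Induction of reporter transcripts through a chimeric NR-Gal4 protein is quantified in transfected human HepG2 liver cells after 24 h chemical exposure, using RT-PCR with capillary electrophoresis detection and DMSO as baseline.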
# [19] = ATG_GAL4_TRANS: Attagene TRANS-FACTORIAL HepG2 Assay for GAL4 (Internal Marker) (AID 2282976; active = hit-call score of the fitted dose curve at least 0.9, where 1 is the maximum); conditions: HepG2 Attagene TRANS GAL4 internal marker reporter
# In short: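 Background-control readout: GAL4-UAS reporter transcript in transiently transfected HepG2 cells after 24 h compound exposure. Measured by RT-PCR, 6-FAM primer extension, HpaI digest and capillary electrophoresis; gain-of-signal fit versus DMSO.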
# Sequence of Estrogen receptor (Homo sapiens) (P03372 whole entry, looked up, the tested form may be a part): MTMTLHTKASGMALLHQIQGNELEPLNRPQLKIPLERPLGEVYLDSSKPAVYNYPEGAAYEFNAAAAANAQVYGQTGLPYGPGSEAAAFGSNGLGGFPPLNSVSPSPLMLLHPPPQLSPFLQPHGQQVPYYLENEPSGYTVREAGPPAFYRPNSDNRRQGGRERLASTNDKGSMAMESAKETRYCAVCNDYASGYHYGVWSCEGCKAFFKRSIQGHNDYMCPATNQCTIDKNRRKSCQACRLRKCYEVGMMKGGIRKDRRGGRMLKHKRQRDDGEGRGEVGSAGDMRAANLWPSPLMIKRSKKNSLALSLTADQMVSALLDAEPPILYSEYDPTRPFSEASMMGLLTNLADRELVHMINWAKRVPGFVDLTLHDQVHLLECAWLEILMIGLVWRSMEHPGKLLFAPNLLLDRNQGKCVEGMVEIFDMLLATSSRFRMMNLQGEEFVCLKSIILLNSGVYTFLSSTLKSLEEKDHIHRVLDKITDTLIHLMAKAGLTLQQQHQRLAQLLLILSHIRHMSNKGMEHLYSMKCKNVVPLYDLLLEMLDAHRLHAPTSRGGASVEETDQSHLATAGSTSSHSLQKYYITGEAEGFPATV
# Sequence of Transcription factor Sp1 (Homo sapiens) (P08047 whole entry, looked up, the tested form may be a part): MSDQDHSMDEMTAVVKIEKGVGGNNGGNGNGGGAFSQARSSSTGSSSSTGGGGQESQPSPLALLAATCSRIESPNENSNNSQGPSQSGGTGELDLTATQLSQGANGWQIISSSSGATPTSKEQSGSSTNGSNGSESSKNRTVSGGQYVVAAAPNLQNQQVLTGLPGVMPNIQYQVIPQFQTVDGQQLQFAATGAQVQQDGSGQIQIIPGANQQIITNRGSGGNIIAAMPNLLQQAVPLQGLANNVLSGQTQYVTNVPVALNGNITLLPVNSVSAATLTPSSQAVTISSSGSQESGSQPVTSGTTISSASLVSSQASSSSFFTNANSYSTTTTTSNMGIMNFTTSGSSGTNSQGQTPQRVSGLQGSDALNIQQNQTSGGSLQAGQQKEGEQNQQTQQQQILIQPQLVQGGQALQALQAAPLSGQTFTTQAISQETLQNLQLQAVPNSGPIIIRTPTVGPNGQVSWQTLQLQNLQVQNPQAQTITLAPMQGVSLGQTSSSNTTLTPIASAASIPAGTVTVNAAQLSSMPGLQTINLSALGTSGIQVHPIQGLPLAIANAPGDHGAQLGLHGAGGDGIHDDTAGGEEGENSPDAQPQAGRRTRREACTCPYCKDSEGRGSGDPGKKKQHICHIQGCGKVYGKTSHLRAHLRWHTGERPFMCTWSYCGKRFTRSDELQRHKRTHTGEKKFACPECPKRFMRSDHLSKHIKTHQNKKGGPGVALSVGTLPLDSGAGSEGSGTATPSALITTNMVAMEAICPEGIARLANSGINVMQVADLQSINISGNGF
# Sequence of Signal transducer and activator of transcription 3 (Homo sapiens) (P40763 whole entry, looked up, the tested form may be a part): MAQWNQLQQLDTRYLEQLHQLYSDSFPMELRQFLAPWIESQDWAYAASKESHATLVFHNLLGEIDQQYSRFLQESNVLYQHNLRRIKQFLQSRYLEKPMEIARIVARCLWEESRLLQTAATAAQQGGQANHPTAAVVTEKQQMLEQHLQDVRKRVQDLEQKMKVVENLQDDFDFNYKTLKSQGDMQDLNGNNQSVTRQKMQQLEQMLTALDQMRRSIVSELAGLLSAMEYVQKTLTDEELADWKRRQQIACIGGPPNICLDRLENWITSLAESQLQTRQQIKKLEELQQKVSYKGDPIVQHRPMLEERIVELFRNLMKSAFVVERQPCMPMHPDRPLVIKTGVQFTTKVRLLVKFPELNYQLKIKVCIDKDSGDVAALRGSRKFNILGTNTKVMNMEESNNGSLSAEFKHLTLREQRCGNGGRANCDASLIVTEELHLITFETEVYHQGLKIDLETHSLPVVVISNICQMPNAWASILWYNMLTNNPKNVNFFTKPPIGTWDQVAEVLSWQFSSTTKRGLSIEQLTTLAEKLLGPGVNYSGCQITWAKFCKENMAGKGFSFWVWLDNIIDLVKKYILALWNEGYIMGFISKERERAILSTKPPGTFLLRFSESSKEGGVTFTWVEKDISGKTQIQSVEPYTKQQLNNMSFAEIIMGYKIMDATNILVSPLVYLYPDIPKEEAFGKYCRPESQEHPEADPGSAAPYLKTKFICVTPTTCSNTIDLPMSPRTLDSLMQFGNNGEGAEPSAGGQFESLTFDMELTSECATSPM
# Sequence of X-box-binding protein 1 (Homo sapiens) (P17861 whole entry, looked up): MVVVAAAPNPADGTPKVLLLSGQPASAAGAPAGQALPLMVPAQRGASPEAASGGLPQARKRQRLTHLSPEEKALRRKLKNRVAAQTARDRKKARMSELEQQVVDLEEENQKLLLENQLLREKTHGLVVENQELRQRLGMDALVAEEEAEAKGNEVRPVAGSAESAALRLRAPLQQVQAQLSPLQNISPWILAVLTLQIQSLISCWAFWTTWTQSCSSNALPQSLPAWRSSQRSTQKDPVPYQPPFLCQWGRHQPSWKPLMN
# Sequence of Paired box protein Pax-6 (Homo sapiens) (P26367 whole entry, looked up): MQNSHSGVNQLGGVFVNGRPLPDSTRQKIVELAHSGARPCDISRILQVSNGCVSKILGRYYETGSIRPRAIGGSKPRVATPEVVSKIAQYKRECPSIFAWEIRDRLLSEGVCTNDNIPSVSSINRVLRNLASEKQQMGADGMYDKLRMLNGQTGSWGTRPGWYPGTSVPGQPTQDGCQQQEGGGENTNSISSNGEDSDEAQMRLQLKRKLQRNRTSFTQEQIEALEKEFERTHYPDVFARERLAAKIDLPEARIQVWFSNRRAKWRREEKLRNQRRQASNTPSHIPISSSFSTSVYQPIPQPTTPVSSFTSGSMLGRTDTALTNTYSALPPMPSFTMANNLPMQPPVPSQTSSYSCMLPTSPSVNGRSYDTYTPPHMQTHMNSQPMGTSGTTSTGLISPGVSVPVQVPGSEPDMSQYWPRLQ
# Sequence of Nuclear receptor subfamily 1 group I member 3 (Homo sapiens) (Q14994 whole entry, looked up, the tested form may be a part): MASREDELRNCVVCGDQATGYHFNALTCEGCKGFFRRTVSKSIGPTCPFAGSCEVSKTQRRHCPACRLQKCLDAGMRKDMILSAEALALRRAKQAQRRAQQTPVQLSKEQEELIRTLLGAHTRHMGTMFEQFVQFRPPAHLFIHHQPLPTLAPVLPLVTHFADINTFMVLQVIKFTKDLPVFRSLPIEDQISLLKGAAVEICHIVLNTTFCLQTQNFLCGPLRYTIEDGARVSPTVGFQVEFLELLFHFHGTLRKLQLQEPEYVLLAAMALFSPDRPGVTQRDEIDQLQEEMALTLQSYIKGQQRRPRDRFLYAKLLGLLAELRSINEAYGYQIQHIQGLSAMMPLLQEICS
# Sequence of Estrogen-related receptor gamma (Homo sapiens) (P62508 whole entry, looked up, the tested form may be a part): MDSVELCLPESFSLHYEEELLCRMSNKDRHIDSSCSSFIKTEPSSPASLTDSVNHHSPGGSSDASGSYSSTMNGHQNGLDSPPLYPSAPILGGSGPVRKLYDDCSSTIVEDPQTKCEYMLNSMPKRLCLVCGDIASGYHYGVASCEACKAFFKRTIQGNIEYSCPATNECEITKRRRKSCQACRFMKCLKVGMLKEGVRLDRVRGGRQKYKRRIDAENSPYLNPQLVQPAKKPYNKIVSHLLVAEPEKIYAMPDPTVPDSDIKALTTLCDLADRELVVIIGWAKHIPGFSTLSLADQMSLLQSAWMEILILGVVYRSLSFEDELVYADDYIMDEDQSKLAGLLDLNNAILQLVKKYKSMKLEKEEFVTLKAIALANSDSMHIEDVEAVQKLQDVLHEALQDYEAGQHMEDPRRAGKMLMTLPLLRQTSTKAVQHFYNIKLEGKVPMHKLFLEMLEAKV
smiles,measurement,setting,value
C=C1C2CCC(C2)C1(C)C (configuration not stated),outcome,[1],inactive
same,AC50,[2],31.4 µM (active)
same,outcome,[3],inactive
same,outcome,[4],inactive
same,outcome,[5],inactive
same,outcome,[6],inactive
same,outcome,[7],inactive
same,outcome,[8],inactive
same,outcome,[9],inactive
same,outcome,[10],inactive
same,outcome,[11],inactive
same,outcome,[12],inactive
same,outcome,[13],inactive
same,outcome,[14],inactive
same,outcome,[15],inactive
same,outcome,[16],inactive
same,outcome,[17],inactive
same,outcome,[18],inactive
O=CN1CCCCC1,outcome,[1],inactive
same,outcome,[2],inactive
same,outcome,[3],inactive
same,outcome,[4],inactive
same,outcome,[5],inactive
same,outcome,[6],inactive
same,outcome,[7],inactive
same,outcome,[8],inactive
same,outcome,[9],inactive
same,outcome,[10],inactive
same,outcome,[11],inactive
same,outcome,[12],inactive
same,outcome,[13],inactive
same,outcome,[14],inactive
same,outcome,[15],inactive
same,outcome,[16],inactive
same,outcome,[17],inactive
same,outcome,[19],inactive
O=C(OCC1CCC2OC2C1)C1CCC2OC2C1 (configuration not stated),outcome,[1],inactive
same,outcome,[2],inactive
same,outcome,[3],inactive
same,outcome,[4],inactive
same,outcome,[5],inactive
same,outcome,[6],inactive
same,outcome,[7],inactive
same,outcome,[8],inactive
same,outcome,[9],inactive
same,outcome,[10],inactive
same,outcome,[11],inactive
same,outcome,[12],inactive
same,outcome,[13],inactive
same,outcome,[14],inactive
same,outcome,[16],inactive
CCCCCCCOC(=O)CCC,outcome,[1],inactive
same,AC50,[2],48 µM (active)
same,outcome,[3],inactive
same,outcome,[4],inactive
same,outcome,[5],inactive
same,outcome,[6],inactive
same,outcome,[7],inactive
same,outcome,[8],inactive
same,outcome,[9],inactive
same,outcome,[10],inactive
same,outcome,[11],inactive
same,outcome,[12],inactive
same,outcome,[13],inactive
same,outcome,[14],inactive
same,outcome,[15],inactive
same,outcome,[16],inactive
same,outcome,[19],inactive
CC1=CC[C@H]2C[C@@H]1C2(C)C,outcome,[1],inactive
same,outcome,[2],inactive
same,outcome,[3],inactive
same,outcome,[4],inactive
same,outcome,[5],inactive
same,outcome,[6],inactive
same,outcome,[7],inactive
same,outcome,[8],inactive
same,outcome,[9],inactive
same,outcome,[10],inactive
same,outcome,[11],inactive
same,outcome,[12],inactive
same,outcome,[13],inactive
same,outcome,[15],inactive
same,outcome,[16],inactive
same,outcome,[17],inactive
same,outcome,[19],inactive
Nc1ncn([C@@H]2O[C@H](CO)[C@@H](O)[C@H]2O)c(=O)n1,outcome,[1],inactive
same,outcome,[2],inactive
same,outcome,[3],inactive
same,outcome,[4],inactive
same,outcome,[5],inactive
same,outcome,[6],inactive
same,outcome,[7],inactive
same,outcome,[8],inactive
same,outcome,[9],inactive
same,AC50,[10],0.975 µM (active)
same,outcome,[11],inactive
same,outcome,[12],inactive
same,outcome,[13],inactive
same,outcome,[14],inactive
same,outcome,[15],inactive
same,outcome,[16],inactive
same,outcome,[17],inactive
same,outcome,[18],inactive
CCCCCCCCCCCCCOP(=O)(O)O,outcome,[1],inactive
same,AC50,[2],7.54 µM (active)
same,outcome,[3],inactive
same,outcome,[4],inactive
same,outcome,[5],inactive
same,outcome,[6],inactive
same,outcome,[7],inactive
same,outcome,[8],inactive
same,outcome,[9],inactive
same,outcome,[10],inactive
same,outcome,[11],inactive
same,outcome,[12],inactive
same,outcome,[13],inactive
same,outcome,[14],inactive
same,outcome,[15],inactive
same,outcome,[16],inactive
Cc1cc(C)c(C)c(O)c1,outcome,[1],inactive
same,AC50,[2],42.3 µM (active)
same,outcome,[3],inactive
same,outcome,[4],inactive
same,outcome,[5],inactive
same,outcome,[6],inactive
same,outcome,[7],inactive
same,outcome,[8],inactive
same,outcome,[9],inactive
same,outcome,[10],inactive
same,outcome,[11],inactive
same,outcome,[12],inactive
same,outcome,[13],inactive
same,outcome,[14],inactive
same,outcome,[15],inactive
same,outcome,[16],inactive
same,outcome,[17],inactive
same,outcome,[19],inactive
